Where “and” joins values, the source holds several entries; their conditions need not be identical. Equal values may be shown once. The campaign covered roughly 5,500 compounds. About 2,000 (36%) were called active. Roughly 18% stayed inconclusive and do not appear here. No stated cut-off is given here; in the data, active means normalized growth mostly below about 0.91 (no sharp cut-off); inconclusive means no clear call, values can overlap the other calls; inactive means mostly above about 0.92. Some of the results follow.
Test: chemical genetic growth profiling, strain panel (AID 1159580);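 further: tested at 20 µM; growth read once vehicle control cultures reached saturation at 30 °C; 1 = growth at the plate median or of vehicle wells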
Settings: S. cerevisiae deletion strains, growth OD

Measured: normalized growth

CC(=O)NCc1c(I)c(NC(C)=O)c(I)c(C(=O)O)c1I
inactive: locus YAL013W, strain DEP1, stronger effect = lower value 0.997 | locus YAL021C, strain ccr4, stronger effect = lower value 0.989 | locus YAL026C, strain drs2, stronger effect = lower value 0.997 | locus YAL030W, strain snc1, stronger effect = lower value 1 | locus YBL061C, strain skt5, stronger effect = lower value 0.994 | locus YBR009C, strain hhf1, stronger effect = lower value 0.991 | locus YBR021W, strain FUR4, stronger effect = lower value 1.02 | locus YBR023C, strain chs3, stronger effect = lower value 0.993 | locus YBR171W, strain sec66, stronger effect = lower value 0.995 | locus YBR229C, strain ROT2, stronger effect = lower value 0.999 | locus YBR231C, strain swc5, stronger effect = lower value 1 | locus YBR279W, strain paf1, stronger effect = lower value 0.989 | locus YCL011C, strain gbp2, stronger effect = lower value 1 | locus YCL016C, strain dcc1, stronger effect = lower value 0.993 | locus YCL029C, strain bik1, stronger effect = lower value 0.982 | locus YCL061C, strain MRC1, stronger effect = lower value 0.983 | locus YCL069W, strain vba3, stronger effect = lower value 1 | locus YCR088W, strain abp1, stronger effect = lower value 1 | locus YDL005C, strain med2, stronger effect = lower value 1 | locus YDL035C, strain GPR1, stronger effect = lower value 1.01 | locus YDL040C, strain nat1, stronger effect = lower value 1 | locus YDL074C, strain BRE1, stronger effect = lower value 0.982 | locus YDL101C, strain DUN1, stronger effect = lower value 0.991 | locus YDL134C, strain PPH21, stronger effect = lower value 0.999 | locus YDL185W, strain tfp1, stronger effect = lower value 0.959 | locus YDL192W, strain arf1, stronger effect = lower value 0.99 | locus YDR001C, strain nth1, stronger effect = lower value 1.01 | locus YDR069C, strain doa4, stronger effect = lower value 0.999 | locus YDR101C, strain arx1, stronger effect = lower value 0.996 | locus YDR137W, strain rgp1, stronger effect = lower value 1.01 | locus YDR150W, strain NUM1, stronger effect = lower value 0.995 | locus YDR159W, strain sac3, stronger effect = lower value 0.99 | locus YDR162C, strain NBP2, stronger effect = lower value 0.997 | locus YDR195W, strain ref2 0.989 | locus YDR297W, strain sur2, stronger effect = lower value 0.995 | locus YDR318W, strain mcm21, stronger effect = lower value 0.984 | locus YDR334W, strain swr1, stronger effect = lower value 0.999 | locus YDR335W, strain msn5, stronger effect = lower value 1.01 | locus YDR388W, stronger effect = lower value 0.998 | locus YDR392W, strain spt3, stronger effect = lower value 0.957 | locus YDR502C, strain sam2, stronger effect = lower value 1 | locus YEL003W, strain gim4, stronger effect = lower value 1.01 | locus YEL037C, strain rad23, stronger effect = lower value 1 | locus YEL061C, strain CIN8 (second series), stronger effect = lower value 1 | locus YEL061C, strain CIN8, stronger effect = lower value 0.997 | locus YER015W, strain faa2, stronger effect = lower value 0.987 | locus YER016W, strain bim1, stronger effect = lower value 1 | locus YER110C, stronger effect = lower value 0.996 | locus YER111C, strain swi4, stronger effect = lower value 0.994 | locus YER155C, strain BEM2 (second series), stronger effect = lower value 1.01 | locus YER155C, strain BEM2, stronger effect = lower value 0.998 | locus YER167W, strain BCK2, stronger effect = lower value 1 | locus YFR010W, strain ubp6, stronger effect = lower value 0.998 | locus YGL078C, strain dbp3, stronger effect = lower value 1 | locus YGL086W, strain mad1, stronger effect = lower value 1.02 | locus YGL167C, strain pmr1, stronger effect = lower value 0.992 | locus YGL173C, strain kem1, stronger effect = lower value 0.995 | locus YGL227W, strain vid30, stronger effect = lower value 1 | locus YGL240W, strain doc1, stronger effect = lower value 0.986 | locus YGL248W, strain PDE1, stronger effect = lower value 1.01 | locus YGL253W, strain hxk2, stronger effect = lower value 0.996 | locus YGR078C, strain PAC10, stronger effect = lower value 1 | locus YGR135W, strain pre9, stronger effect = lower value 0.997 | locus YGR229C, strain SMI1, stronger effect = lower value 1 | locus YGR252W, strain gcn5, stronger effect = lower value 1.16 | locus YHR013C, strain ard1, stronger effect = lower value 0.997 | locus YHR027C, strain rpn1, stronger effect = lower value 1.01 | locus YHR030C, strain SLT2, stronger effect = lower value 0.996 and 1.01 | locus YHR079C, strain IRE1 (second series), stronger effect = lower value 0.992 | locus YHR079C, strain IRE1, stronger effect = lower value 1.02 | locus YHR094C, strain hxt1, stronger effect = lower value 0.98 | locus YHR129C, strain ARP1, stronger effect = lower value 0.997 | locus YHR142W, strain chs7, stronger effect = lower value 1.02 | locus YHR200W, strain rpn10, stronger effect = lower value 0.988 | locus YIL066C, strain RNR3, stronger effect = lower value 1 | locus YIL073C, strain SPO22, stronger effect = lower value 0.986 | locus YIL125W, strain kgd1, stronger effect = lower value 0.99 | locus YIR030C, strain dcg1, stronger effect = lower value 0.993 | locus YJL092W, strain hpr5, stronger effect = lower value 0.998 | locus YJL095W, strain BCK1 (second series), stronger effect = lower value 1 | locus YJL095W, strain BCK1, stronger effect = lower value 0.98 and 1.02 | locus YJL115W, strain asf1, stronger effect = lower value 0.993 | locus YJL129C, strain trk1, stronger effect = lower value 0.995 | locus YJL134W, strain LCB3, stronger effect = lower value 1 | locus YJL154C, strain vps35, stronger effect = lower value 1 | locus YJL164C, strain tpk1, stronger effect = lower value 0.996 | locus YJL166W, strain qcr8, stronger effect = lower value 0.991 | locus YJL168C, strain set2, stronger effect = lower value 0.992 | locus YJL187C, strain SWE1 (second series), stronger effect = lower value 0.987 | locus YJL187C, strain SWE1, stronger effect = lower value 1.02 | locus YJR043C, strain POL32, stronger effect = lower value 0.982 | locus YJR066W, strain TOR1, stronger effect = lower value 0.974

From PubChem BioAssay AID1159580 (chemical genetic matrix, 2015)
